# Laboratory results: PubChem BioAssay (NCI)
# “And” between values parts separate entries of the source, which are not always exact repeats. Equal values may be shown once. About 79,000 compounds went through this panel and 15% of them were active in at least one assay; those are over-represented in the sample as a whole. The source made the active and inactive calls. No stated cut-off is given here; in the data, active means growth inhibition above about 70%; inactive means the rest.
# Test: NCI Yeast Anticancer Drug Screen. Data for the mec2-1 strain (AID 157)
# Conditions: S. cerevisiae mec2-1 strain, at 50.0 µM, stronger effect = higher value
# Summary of the method: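 Yeast mec2-1 mutant treated with compound. Readout: growth inhibition vs vehicle controls.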
row,Compound,growth inhibition
1,O=P1(N(CCCl)CCCl)Nc2cc3ccccc3cc2N1,-15.7% (inactive)
2,CC(C)N1CC(COc2cccc3ccccc23)OP1(=O)N(CCCl)CCCl (stereo not given),98.7% (active)
3,CC(=O)c1ccc([As](=O)(O)O)cc1,-20.4% (inactive)
4,NC1=C(N2CC2)C(=O)C(N)=C(N2CC2)C1=O,-21.4% (inactive)
5,Cc1cc(NN=O)nc(C)n1,-4.05% (inactive)
6,O=[N+]([O-])O.[Sm],3.95% (inactive)
7,COc1ccc(C(OCC2OC(n3ccc(NC(=O)c4ccccc4)nc3=O)CC2OP2(=S)SCCS2)(c2ccccc2)c2ccc(OC)cc2)cc1 (stereo not given),-13.1% (inactive)
8,CC1=CC(=O)NP(=O)(Oc2ccc(C)cc2)N1 (stereo not given),16.1% (inactive)
9,CC1CN1P1(N2CC2C)=NP(N2CC2C)(N2CC2C)=NP(N2CC2C)(N2CC2C)=N1 (stereo not given),1.3% (inactive)
10,O=P1(C(Cl)Cl)OCCCO1,10.7% (inactive)
11,C[CH2][Sn]1([CH2]C)[O]OC(c2ccccc2)[O]1 (stereo not given),2.75% (inactive)
12,COc1ccc2n[se]nc2c1,28.1% (inactive)
13,CC1(C)CC(O)CC(C)(C)N1O,15.8% (inactive)
14,COP12(OC)NC(=O)OC1(C(F)(F)F)c1ccccc1O2 (stereo not given),-4% (inactive)
15,CCOP(=S)(OCC)OP(=O)(CC)CC,-10.1% (inactive)
16,CN(C)/N=C(\CCN1CCCC1)CC(c1ccccc1)c1c(O)c2ccccc2oc1=O (stereo not given),35.6% (inactive)
17,CC(CN1CCCCCC1)C(C#N)(c1ccccc1)c1ccccc1 (stereo not given),13.2% (inactive)
18,COc1ccc(N2CC=C(c3ccccc3)OP2(=O)N2CC2)cc1 (stereo not given),25.9% (inactive)
19,COc1cccc2c1C(=O)c1c(O)c3c(c(O)c1C2=O)CC(O)(C(=O)CO)CC3OC1CC(N2CCOCC2C#N)C(O)C(C)O1 (stereo not given),90.2% (active)
20,CNC(P(=O)([O-])[O-])P(=O)([O-])[O-].N.N.[Pt+2],-16.3% (inactive)

row,Compound,growth inhibition
1,OC1C2CCCCN2C[C@@H](O)[C@H]1O (stereo not given in full),11.9% (inactive)
2,[CH3][Sb]([CH3])([CH3])([O]C(=O)C(Cl)Cl)[O]C(=O)C(Cl)Cl,-7.15% (inactive)
3,C[N+]1(C)CCN(c2ccccc2)CC1,-29.6% (inactive)
4,COC(=O)C1=CO[C@@H](C)[C@@H]2CN3CCc4c([nH]c5cc(OC)ccc45)[C@H]3C[C@H]12,-32.6% (inactive)
5,C=C1CCC2CC1C2(C)C (stereo not given),0.75% (inactive) and -4.25% (inactive) and -15.2% (inactive)
6,CCC(C)C1(CCc2ccccc2)C(=O)NC(=O)NC1=O (stereo not given),-14.7% (inactive)
7,Br[CH](Br)[Hg][c]1ccccc1,99.5% (active)
8,CC1C2Cc3ccc(O)cc3C1(C)CCN2C (stereo not given),29.6% (inactive)
9,CCOC(=O)C1C(=O)C(=O)N2CCc3c([nH]c4ccccc34)C12 (stereo not given),7.55% (inactive)
10,CN(C)CCC(O)c1c[nH]c2ccccc12 (stereo not given),1% (inactive)
11,CCC1(c2ccccc2)C(=O)N(CCCl)C(=O)N(CCCl)C1=O,15.8% (inactive)
12,CC1(C)SC2C(NC(=O)Cc3ccccc3)C(=O)N2C1C(=O)O (stereo not given) (tested in a mixture with another compound),0.85% (inactive)
13,COc1ccc(-c2c[se]c(=S)s2)cc1,10.8% (inactive)
14,COc1cccc(C=C(C#N)C#N)c1,23.8% (inactive)
15,COP(=O)(OC)OC1C(=O)NC(=O)NC1=O,0.25% (inactive)
16,Cc1cc(N(CCCl)CCCl)ccc1C1N(Cc2ccc(N(C)C)cc2)CCN1Cc1ccc(N(C)C)cc1,1.55% (inactive)
17,O=C(NC1CCCCC1)c1c(O)[nH]c(=S)[nH]c1=O,-0.3% (inactive)
18,O=C(NCCN1CCOCC1)c1ccc2cc(C(=O)N3CC(CCl)c4ccc([N+](=O)[O-])cc43)[nH]c2c1 (stereo not given),92.2% (active)
19,Cc1cc(Cc2cc(C)c(NC(=O)C(=O)C3C(=O)NC(=S)NC3=O)c(C(C)C)c2)cc(C(C)C)c1NC(=O)C(=O)C1C(=O)NC(=S)NC1=O,-8% (inactive)
20,O=C(Cc1cccc([N+](=O)[O-])c1)Nc1cccc(S(=O)(=O)F)c1,-19.6% (inactive)
